Laboratory results as given in PubChem BioAssay (NCI).
Several values for one entry are separate records, joined by “and”; a condition that tells them apart may be missing. Identical values can stand only once. The panel holds about 83,000 compounds, 20% with a hit somewhere; the sample as a whole holds those more often.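 Plates (96-well) were seeded with cells, treated with compound at one concentration, and incubated for 48 hours before percent growth was determined.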

Key:
Experiment in all cases: NCI-60 one-dose screen, 48 h (100 = growth as untreated, 0 = no growth, -100 = all killed)
Details in all cases: 10 µM unless noted; active = growth percent below 10; inactive = the rest
[1] = test system: NCI-H23 lung
[2] = test system: NCI-H226 lung
[3] = test system: NCI-H322M lung
[4] = test system: HOP-62 NSCLC
[5] = test system: HOP-92 NSCLC
[6] = test system: NCI-H522 lung
[7] = test system: A549/ATCC NSCLC
[8] = test system: 786-0 renal
[9] = test system: COLO 205 colon
[10] = test system: DU-145 prostate
[11] = test system: K-562 leukemia
[12] = test system: MALME-3M melanoma
[13] = test system: MDA-MB-231 breast
[14] = test system: RXF 393 renal
[15] = test system: SF-268 CNS
[16] = test system: SF-295 CNS
[17] = test system: SF-539 CNS
[18] = test system: UACC-257 melanoma
[19] = test system: M14 melanoma
[20] = test system: NCI-H460 lung

Measured: growth

CC(=O)C[n+]1ccccc1Sc1ccc(Cl)cc1
inactive: [1] 100% | [2] 91.1% | [3] 99.6% | [4] 107% | [5] 98.8% | [6] 108% | [7] 84.6% | [8] 82.6% | [9] 109% | [10] 95% | [11] 90.9% | [12] 97.1% | [13] 52.3% | [14] 109% | [15] 74.9% | [16] 82.9% | [17] 68.8% | [18] 99% | [19] 99.3%

CCOC(=O)c1ccc(N2C(=O)C(Cl)(c3ccccc3)C2c2ccco2)cc1 (configuration not stated)
inactive: [1] 70.4% | [2] 81.1% | [3] 83.8% | [4] 110% | [20] 84.2% | [5] 63.7% | [6] 34.2% | [7] 86.2% | [8] 80.9% | [9] 96.7% | [10] 65.4% | [11] 31.1% | [12] 86.7% | [13] 80% | [14] 99.7% | [15] 77.8% | [16] 86.4% | [17] 96.2% | [18] 89.7% | [19] 98.7%

C/C=C/C(=O)OCCCCCCCCCCCC
inactive: [1] 105% | [2] 87.3% | [3] 114% | [4] 102% | [5] 96.5% | [6] 96.3% | [7] 84.2% | [8] 95% | [9] 105% | [10] 118% | [11] 93.3% | [12] 111% | [13] 93.2% | [14] 110% | [15] 106% | [16] 105% | [17] 109% | [18] 94.4% | [19] 98.7%

COc1ccc([N+](=O)[O-])cc1OC
inactive: [1] 98.5% and 106% | [2] 101% and 98.2% | [3] 105% | [4] 98.2% and 109% | [5] 93.5% and 92.7% | [6] 111% and 93.7% | [7] 93% and 92.9% | [8] 104% and 95% | [9] 112% and 115% | [10] 111% and 118% | [11] 102% and 103% | [12] 117% and 104% | [13] 111% and 108% | [14] 114% and 104% | [15] 100% and 108% | [16] 102% and 105% | [17] 93.9% and 98% | [18] 90.1% and 95% | [19] 98.9% and 113%

CCOP(C)(=O)/C(Cc1ccc(OC)c(OC)c1)=N\O (configuration not stated)
inactive: [1] 97.1% | [2] 96% | [3] 90.5% | [4] 98.7% | [20] 105% | [5] 100% | [6] 102% | [7] 108% | [8] 103% | [9] 112% | [10] 116% | [11] 101% | [12] 98.5% | [13] 109% | [14] 113% | [15] 102% | [16] 100% | [17] 100% | [18] 113% | [19] 108%

CCCCCCC(C)CC1=C(O)c2ccccc2C(=O)C1=O (configuration not stated)
inactive: [1] 42.2% | [2] 37.3% | [3] 51.7% | [4] 59.3% | [20] 14.3% | [5] 67% | [6] 56.2% | [7] 36% | [8] 27.1% | [9] 80.2% | [10] 45.2% | [11] 31.1% | [12] 54.9% | [13] 66.2% | [14] 60% | [15] 53.2% | [16] 35.4% | [17] 34% | [18] 38.2% | [19] 44.1%
